Experiment [1] in a line: Nuclear factor erythroid 2-related factor 2/antioxidant responsive element (Nrf2/ARE) small molecule agonists: qHTS cell viability counter screen in human keratinocytes (AID 1919968; active = well fitted cell-killing curve with a large enough effect in the repeat runs; note: nearly all actives have a fitted effect of over 55% in size; note: potency is the fitted concentration of half-maximal effect). In a few lines:
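KeratinoSens HaCaT cells, 1,500/well, preincubated 5 h, then exposed to compounds in DMSO for 23 h at 37 C/5% CO2. Viability read as CellTiter-Fluor fluorescence after 1 h, in the same wells as the ARE-luciferase read.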
For orientation: qHTS replaces the single test concentration by a dilution series.

Experiment [2] can be described thus: Nuclear factor erythroid 2-related factor 2/antioxidant responsive element (Nrf2/ARE) small molecule agonists: luciferase reporter gene qHTS assay in human keratinocytes (AID 1919969). Note: nearly all actives have a fitted effect of over 35% in size. In general terms: In a reporter assay the amount or activity of a reporter protein is the signal.
Experiment [3] concerns the target Gonadotropin-releasing hormone receptor (Homo sapiens) (UniProt P30968). Kind of experiment: Human gonadotropin-releasing hormone receptor (GnRHR) small molecule agonists, calcium flux assay in GnRHR-HEK293 cells (AID 1920063). Note: nearly all actives have a fitted effect of over 35% in size. In a few lines: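 HEK293 cells stably expressing human GnRHR were dye-loaded for 1 h at 37 C. Compound was added in agonist mode and fluorescence (Ex/Em 480/540) recorded kinetically for 3 min. Fifteen concentrations, triplicates.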
In general terms: A change in cytosolic calcium serves as a functional read-out for many receptors and channels.

Experiment [4] can be described thus: G protein-coupled receptor (GPCR) small molecule agonists, calcium flux assay: HEK293 wild type cell line counter screen (AID 1920065). An outline of the steps: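 Wild-type HEK293 cells plated 18 h, loaded with calcium dye 1 h at 37 C, then compounds added in agonist mode (ATP as positive control). Kinetic fluorescence Ex/Em 480/540 recorded 3 min at 1 sec intervals; 15 concentrations, triplicate.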

The nature of experiment [5]: p53 small molecule agonists, cell-based qHTS assay with rat liver microsomes (AID 1963578). Note: potency is the fitted concentration of half-maximal effect. In a few lines: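 Quantitative HTS of the Tox21 10K library: p53RE-bla cells, rat liver microsomes plus NADPH at 0.5 mg/mL final each, 16 h at 37 C, beta-lactamase fluorescence detection.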
Experiment [6] in a line: p53 small molecule agonists, cell-based qHTS assay with human liver microsomes: qHTS cell viability counter screen (AID 1963579). Note: nearly all actives have a fitted effect of over 45% in size. In a few lines:
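Viability of p53RE-bla cells is measured as CellTiter-Glo luminescence following a 16 h, 37 C incubation with compound, liver microsomes from human donors and NADPH.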

Experiment [7] can be described thus: p53 small molecule agonists, cell-based qHTS assay with rat liver microsomes: qHTS cell viability counter screen (AID 1963580). Note: nearly all actives have a fitted effect of over 45% in size. Note: potency is the fitted concentration of half-maximal effect. An outline of the steps: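 In HCT-116 cells carrying a p53 response element-bla reporter, compounds were metabolically activated in situ by rat liver microsomes with NADPH over 16 h. Cell ATP content then served as the cytotoxicity measure.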

Experiment [8] is described as follows: p53 small molecule agonists, cell-based qHTS assay (AID 1963582; active = well fitted activation curve with a large enough effect in the signal ratio in the repeat runs, not every such curve was filed as active; the % refers to the signal ratio; note: potency is the fitted concentration of half-maximal effect). An outline of the steps:
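p53RE-bla reporter cells, compounds added in DMSO after 5 h plating, incubated 16 h at 37 C. Beta-lactamase read via 2 h room-temperature LiveBLAzer B/G FRET substrate, fluorescence intensity.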

The target in experiment [9] is Beta-2 adrenergic receptor (Homo sapiens) (UniProt P07550). As to the kind of experiment: Adrenergic beta2 receptor (ADRB2) small molecule antagonists, cell-based qHTS assay (AID 1963592). Note: series mostly up to about 92 µM; nearly all actives have a fitted effect of over 50% in size. In a few lines:
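Cells (CHO, stable ADRB2 overexpression) incubated 18-20hr at 37C; compounds added from DMSO; agonist mix (1nM isoproterenol, 100uM IBMX, 25uM Ro-20-1724) added; 0.5hr RT; d2-cAMP and anti-cAMP-cryptate added; 1hr RT; 665/615 nm read.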

Experiment [10] deals with D(2) dopamine receptor (Homo sapiens) (UniProt P14416). As to the kind of experiment: Dopamine D2 receptor (DRD2) small molecule agonists, cell-based qHTS assay (AID 1963594). Note: nearly all actives have a fitted effect of over 35% in size. An outline of the steps: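 HEK293 cells stably expressing DRD2 were cultured 24 h at 37 C, then given Ro20-1724 (0.1 mM final) and compounds for 10 min at room temperature. NKH477 (200nM) was then added for 30 min. cAMP was read by HTRF.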

Experiment [11] has the same target. Kind of experiment: Dopamine D2 receptor (DRD2) small molecule antagonists, cell-based qHTS assay (AID 1963595; active = well fitted inhibition curve with a large enough effect in the signal ratio in the repeat runs, with a control signal flat; the % refers to the signal ratio). In a few lines: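 Readout: HTRF cAMP, cAMP-d2 competing with cellular cAMP for anti-cAMP cryptate, read after 1 h. Cells: DRD2-HEK293. Conditions: 0.1 mM Ro20-1724, 12 nM quinpirole, 200 nM NKH477, 30 min RT.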
Experiment [12] is described as follows: cAMP Responsive Elements (CRE) small molecule agonists, cell-based qHTS assay (AID 1963590). In a few lines:
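CRE-bla HEK 293T cells, 2,000/well in DMEM with 10% dialyzed FBS and 25 mM HEPES, pre-incubated 18 h at 37 C, then exposed to compound 3 h at 37 C. Beta-lactamase reporter read with LiveBLAzer B/G FRET substrate after 2 h at room temperature.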

The nature of experiment [13]: p53 small molecule agonists, cell-based qHTS assay: qHTS cell viability counter screen (AID 1963581). Note: nearly all actives have a fitted effect of over 45% in size. An outline of the steps: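 p53RE-bla HCT-116 cells, compounds added 5 h after plating and incubated 16 h at 37 C. Cytotoxicity measured in the same wells as intracellular ATP by CellTiter-Glo luminescence after 30 min at room temperature.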
Experiment [14] concerns the target 5-hydroxytryptamine receptor 2A (Homo sapiens) (UniProt P28223). As to the kind of experiment: 5-hydroxytryptamine receptor 2A (HTR2A) small molecule antagonists, cell-based qHTS assay (AID 1963586). Note: nearly all actives have a fitted effect of over 45% in size. An outline of the steps:
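Antagonist-mode intracellular calcium assay: DOI (4 nM) added after 5 min compound pre-incubation at room temperature to dye-loaded HTR2A-CHO cells. Fluorescence followed for 3 min, sampled every second.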

Experiment [15] has the same target. Kind of experiment: 5-hydroxytryptamine receptor 2A (HTR2A) small molecule agonists, cell-based qHTS assay (AID 1963587). Note: nearly all actives have a fitted effect of over 30% in size. Note: potency is the fitted concentration of half-maximal effect. An outline of the steps: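 HTR2A-CHO cells, plated 18 h at 37 C/5% CO2, dye-loaded 1 h at 37 C; compounds in DMSO added by pin tool (agonist mode). Intracellular calcium flux read as kinetic fluorescence on FDSS over 2 min at 1 s intervals.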

Experiment [16] addresses Muscarinic acetylcholine receptor M1 (Homo sapiens) (UniProt P11229). As to the kind of experiment: Cholinergic receptor muscarinic 1 (CHRM1) small molecule antagonists, cell-based qHTS assay (AID 1963588). Note: nearly all actives have a fitted effect of over 40% in size. Note: potency is the fitted concentration of half-maximal effect. An outline of the steps:
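CHRM1-CHO calcium-flux assay, antagonist mode. Cells were seeded 18 h, dye-loaded 1 h at 37 C and given compound for 5 min at RT, then acetylcholine was added at 50nM. FDSS fluorescence was read 3 min; 15 concentrations, three runs.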

Experiment [17] shares this target. As to the kind of experiment: Cholinergic receptor muscarinic 1 (CHRM1) small molecule agonists, cell-based qHTS assay (AID 1963589). Note: nearly all actives have a fitted effect of over 35% in size. In a few lines: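 CHO cells stably expressing human CHRM1 were loaded with calcium dye for 1 h at 37 C, then compound was added in agonist mode. Intracellular calcium fluorescence was followed kinetically at 1 s intervals. Fifteen concentrations were tested in three independent runs.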

Experiment [18] can be described thus: cAMP Responsive Elements (CRE) small molecule antagonists, cell-based qHTS assay (AID 1963591; active = well fitted inhibition curve with a large enough effect in the signal ratio in the repeat runs, not every such curve was filed as active; the % refers to the signal ratio). An outline of the steps:
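CRE-bla HEK293T cells plated 18 h, then given compound plus NKH477 at 0.25 uM final for 3 h at 37C. Beta-lactamase reporter read with LiveBLAzer B/G FRET substrate after 2 h at room temperature.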

Experiment [19] deals with Beta-2 adrenergic receptor (Homo sapiens) (UniProt P07550). As to the kind of experiment: Adrenergic beta2 receptor (ADRB2) small molecule agonists, cell-based qHTS assay (AID 1963593).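 Note: CHO cells stably overexpressing human ADRB2.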 In a few lines:
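CHO cells stably over-expressing ADRB2 were plated overnight at 37C, then dosed with compounds plus a stimulation mix containing 100uM IBMX and 25uM Ro-20-1724 for 0.5hr at room temperature. cAMP was measured by HTRF competition, 1hr.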

Data on 8 compounds can be found in PubChem BioAssay (Tox21).

SMILES strings stand for the structures. Records with an inconclusive call do not appear. The source made the active and inactive calls. Unless noted, calls come from the whole dose curve.

5-hydroxytryptamine receptor 2A (Homo sapiens), sequence (P28223 whole entry, looked up): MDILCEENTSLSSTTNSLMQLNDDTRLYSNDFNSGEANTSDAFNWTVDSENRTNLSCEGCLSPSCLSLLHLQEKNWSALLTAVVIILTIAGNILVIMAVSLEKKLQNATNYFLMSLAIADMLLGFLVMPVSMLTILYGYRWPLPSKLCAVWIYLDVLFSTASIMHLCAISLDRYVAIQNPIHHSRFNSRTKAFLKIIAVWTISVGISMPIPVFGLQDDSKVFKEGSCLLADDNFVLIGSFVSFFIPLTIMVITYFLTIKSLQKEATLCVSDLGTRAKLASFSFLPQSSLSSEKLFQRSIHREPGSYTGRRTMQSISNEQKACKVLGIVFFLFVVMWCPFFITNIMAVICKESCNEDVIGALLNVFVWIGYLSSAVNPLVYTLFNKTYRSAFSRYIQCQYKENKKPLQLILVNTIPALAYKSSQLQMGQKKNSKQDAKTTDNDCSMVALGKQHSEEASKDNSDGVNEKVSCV
Gonadotropin-releasing hormone receptor (Homo sapiens), sequence (P30968 whole entry, looked up): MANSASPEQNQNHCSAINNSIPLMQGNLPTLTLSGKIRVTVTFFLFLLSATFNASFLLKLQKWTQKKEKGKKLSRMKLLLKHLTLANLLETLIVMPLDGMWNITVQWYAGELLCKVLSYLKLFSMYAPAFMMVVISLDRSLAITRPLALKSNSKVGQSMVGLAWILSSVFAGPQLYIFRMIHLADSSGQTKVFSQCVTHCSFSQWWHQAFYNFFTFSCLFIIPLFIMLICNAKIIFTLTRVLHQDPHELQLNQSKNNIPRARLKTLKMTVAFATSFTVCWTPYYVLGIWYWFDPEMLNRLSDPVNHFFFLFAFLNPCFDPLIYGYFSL
D(2) dopamine receptor (Homo sapiens), sequence (P14416 whole entry, looked up): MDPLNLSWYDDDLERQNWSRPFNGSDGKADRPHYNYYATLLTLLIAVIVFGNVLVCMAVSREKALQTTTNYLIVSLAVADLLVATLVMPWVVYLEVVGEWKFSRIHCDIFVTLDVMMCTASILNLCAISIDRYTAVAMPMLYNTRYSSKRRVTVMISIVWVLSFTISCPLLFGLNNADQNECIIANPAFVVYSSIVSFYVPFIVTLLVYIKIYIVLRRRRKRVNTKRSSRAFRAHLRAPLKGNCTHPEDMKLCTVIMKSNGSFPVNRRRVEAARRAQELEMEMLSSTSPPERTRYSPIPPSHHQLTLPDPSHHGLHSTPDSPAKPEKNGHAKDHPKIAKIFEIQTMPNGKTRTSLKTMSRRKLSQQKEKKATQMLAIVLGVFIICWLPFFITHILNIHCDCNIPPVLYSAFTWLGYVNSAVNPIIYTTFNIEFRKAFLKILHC
Muscarinic acetylcholine receptor M1 (Homo sapiens), sequence (P11229 whole entry, looked up): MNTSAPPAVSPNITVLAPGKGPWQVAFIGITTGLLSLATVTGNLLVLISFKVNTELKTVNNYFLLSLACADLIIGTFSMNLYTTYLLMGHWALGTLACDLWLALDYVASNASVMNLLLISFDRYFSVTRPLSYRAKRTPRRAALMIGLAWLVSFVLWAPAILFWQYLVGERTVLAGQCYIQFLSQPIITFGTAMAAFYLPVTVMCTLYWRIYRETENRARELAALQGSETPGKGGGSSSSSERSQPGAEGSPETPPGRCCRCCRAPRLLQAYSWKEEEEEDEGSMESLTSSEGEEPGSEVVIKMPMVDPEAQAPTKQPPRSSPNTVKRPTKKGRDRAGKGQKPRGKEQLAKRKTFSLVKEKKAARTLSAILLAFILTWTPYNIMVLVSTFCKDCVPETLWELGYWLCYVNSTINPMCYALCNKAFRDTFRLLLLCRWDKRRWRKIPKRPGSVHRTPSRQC
Beta-2 adrenergic receptor (Homo sapiens), sequence (P07550 whole entry, looked up): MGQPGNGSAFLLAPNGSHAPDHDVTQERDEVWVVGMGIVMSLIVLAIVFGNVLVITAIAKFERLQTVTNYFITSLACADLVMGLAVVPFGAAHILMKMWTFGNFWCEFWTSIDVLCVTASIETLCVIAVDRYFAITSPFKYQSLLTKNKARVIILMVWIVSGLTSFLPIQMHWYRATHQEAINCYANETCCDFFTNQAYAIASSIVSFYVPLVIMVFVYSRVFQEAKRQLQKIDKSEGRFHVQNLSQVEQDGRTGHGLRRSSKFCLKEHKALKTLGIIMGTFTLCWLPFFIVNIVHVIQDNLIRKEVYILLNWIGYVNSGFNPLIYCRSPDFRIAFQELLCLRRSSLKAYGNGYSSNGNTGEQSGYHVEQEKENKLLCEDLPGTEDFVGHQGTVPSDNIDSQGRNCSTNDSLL

For `C[C@H]1C[C@H]2[C@@H]3CCC4=CC(=O)C=C[C@]4(C)[C@@]3(Cl)[C@@H](O)C[C@]2(C)[C@@]1(O)C(=O)CO`, the Potency result in [1], in experiment [2], in [3], in experiment [4], in experiment [5] and in [6] was “inactive” in each case. For the same compound, the Potency entry in experiment [7], in [8], in experiment [9], in experiment [10] and in [11] was “inactive” each time.

On to `CCc1c2c(nc3ccc(OC(=O)N4CCC(N5CCCCC5)CC4)cc13)-c1cc3c(c(=O)n1C2)COC(=O)[C@]3(O)CC`, for which the Potency result in [1], in [2], in experiment [3], in experiment [4], in [6] and in [12] was “inactive” throughout. Moreover, the Potency result in [9], in [10] and in experiment [11] was “inactive” each time. The Potency was 0.0178 µM (active) in experiment [5], 1.26 µM (active) in [7] and 5 µM (active) in experiment [8].

For the compound `CCCCN(CCC(=O)OCC)C(C)=O`, the Potency entry in [1], in experiment [2], in experiment [3], in [4], in [6] and in [7] was “inactive” in each case. Also, the Potency result in experiment [13], in experiment [14], in [15], in [16], in experiment [17] and in experiment [12] was “inactive” each time. Moreover, the Potency entry in [18], in experiment [9], in experiment [19], in experiment [10] and in [11] was “inactive” in each case.

Regarding `CC(C)c1cccc(C(C)C)c1N1C(=O)c2ccc(O)cc2C1=O`, the Potency entry in experiment [1], in [2], in experiment [3], in experiment [4], in experiment [14] and in [9] was “inactive” each time. For the same compound, the Potency result in experiment [10] and in experiment [11] was “inactive” in each case. The Potency in experiment [15] is 43.6 µM (active); in [16], 37.5 µM (active).

Take `CCCOC(=O)CC`: the Potency entry in experiment [1], in [2], in experiment [3], in experiment [4], in experiment [6] and in experiment [7] was “inactive” each time. In addition, the Potency result in [13], in experiment [14], in experiment [15], in [16], in experiment [17] and in experiment [12] was “inactive” each time. For the same compound, the Potency entry in experiment [18], in [9], in [10] and in experiment [11] was “inactive” in each case.

`Cc1ncc(COP(=O)(O)O)c(C=O)c1O`: the Potency result in [1], in experiment [2], in [3], in [4], in [6] and in experiment [7] was “inactive” throughout. For the same compound, the Potency result in experiment [13], in experiment [14], in experiment [15], in experiment [16], in [17] and in experiment [12] was “inactive” throughout. Moreover, the Potency result in [18], in experiment [9], in experiment [10] and in experiment [11] was “inactive” throughout.

Turning to `Cc1cc(C)c(N)cc1C`, the Potency result in experiment [1], in [2], in experiment [3], in experiment [4], in experiment [6] and in experiment [7] was “inactive” throughout. The Potency entry in [13], in [14], in experiment [15], in experiment [16], in experiment [17] and in experiment [12] was “inactive” throughout. Also, the Potency entry in experiment [18], in experiment [9], in [10] and in [11] was “inactive” in each case.

For `Cc1cc2c(cc1CC(=O)c1sccc1S(=O)(=O)Nc1onc(C)c1Cl)OCO2`, the Potency in [1] is 4.22 µM (active). In addition, the Potency entry in experiment [2], in experiment [3], in experiment [4], in experiment [6], in experiment [7] and in experiment [13] was “inactive” in each case. Besides, the Potency entry in [8], in experiment [14], in experiment [15], in [16], in experiment [17] and in experiment [12] was “inactive” in each case. In addition, the Potency result in experiment [18], in experiment [19], in [10] and in experiment [11] was “inactive” throughout.
